Assay outcomes: PubChem, National Center for Advancing Translational Sciences (NCATS)
This is one part of a sample in which hits are shown more often than they occur.
Menin-MLL FL inh – qHTS Assay for Inhibitors Targeting the Menin-MLL Interaction in MLL Related Leukemias: Competition With Fluorescein Labeled MLL-derived Peptide | Fluorescence polarization, fluorescein-MLL peptide displacement from menin | FP activity change, % at 61.4 µM | 290,000 tested, under 10 active; active means well fitted curve in the direction sought with a large enough effect in the polarisation, not every such curve was filed as active; inconclusive means small, poorly fitted or top-dose-only effect, or effect the other way, or a change in a side signal; inactive means no such curve, though single readings can be large or run the other way; the % refers to the polarisation
ERG-DNA inh – qHTS for Small Molecule Inhibitors of the ERG Ets/DNA interaction | Transcriptional regulator ERG (Homo sapiens), P11308 | fluorescence polarization, His-ERG Ets domain / labelled DNA | Potency, µM (titrated, usually from 76.9 µM), most hits filed as inhibitors | actives 0.028% (n = 370,000) | AID 624246, 2012; active means well fitted inhibition curve with a large enough effect in the polarisation, with a control signal flat; inconclusive means small, poorly fitted or top-dose-only effect, or effect the other way, or a change in a side signal; inactive means no such curve, though single readings can be large or run the other way; the % refers to the polarisation;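 further: polarization taken with two DNA probes labelled with fluorescein and Texas red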
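His-tagged ERG Ets domain (1 uM in the protein solution; 300mM KCl, 50mM Tris-HCl, 1mM EDTA, 1mM DTT, pH 7.5) received compound, then a probe mix of 5 nM fluorescein-DNA and 100nM Texas-615-DNA. Fluorescence polarization was read for both dyes.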
CXXC DNA block – qHTS Fluorescence Polarization Assay for Inhibitors of MLL CXXC domain - DNA interaction | Histone-lysine N-methyltransferase 2A (Homo sapiens), Q03164 | actives 0.037% (n = 290,000) | AID 2662, 2010 | MLL-CXXC / FITC-HOXA9 DNA fluorescence polarization | Potency, µM (top dose mostly 115 µM), hits mostly inhibitors; active means well fitted inhibition curve with a large enough effect in the polarisation, with a control signal flat, not every such curve was filed as active; inconclusive means small, poorly fitted or top-dose-only effect, or effect the other way, or a change in a side signal; inactive means no such curve, though single readings can be large or run the other way; the % refers to the polarisation
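Purified MLL-CXXC (added from a 7 uM solution) was preincubated 5 min at ambient with pinned compounds in 50 mM Tris-HCl pH 7.5, 50 mM NaCl, 1 mM DTT, 0.05% BSA. Fluorescein-labeled HOX-A9 DNA (50 nM solution) followed, 30 min, then polarization read.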
RGS4 inhibitor – Inhibitors of Regulator of G Protein Signaling (RGS) 4: qHTS; Regulator of G-protein signaling 4 (Homo sapiens), P49798; actives 0.039% (n = 390,000); Potency, µM (series often up to 114 µM), actives largely listed as inhibitors; Transcreener GDP fluorescence polarization, RGS4-accelerated GTP hydrolysis; active means well fitted inhibition curve with a large enough effect; inconclusive means small, poorly fitted or top-dose-only effect; inactive means no such curve, though single readings can be large or run the other way; further: nearly all actives have a fitted effect of over 75% in size
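MLSMR compounds (23 nl, pin-transferred) preincubated 10 min at room temperature with a 500nM (2x) first reagent, then RGS4 at 900nM (2x) plus Transcreener GDP mix added; fluorescence polarization (620/688 nm) read before and after 90 min at 30 °C.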
TSG101-PTAP inh – qHTS Assay for Iinhibitors of HIV-1 Budding by Blocking the Interaction of PTAP/TSG101 | 340,000 tested, under 10 active | Tumor susceptibility gene 101 protein (Homo sapiens), Q99816 | Potency, µM (highest dose often 115 µM), most hits filed as inhibitors | Fluorescence polarization, FITC-PTAP peptide / Tsg101 binding; active means well fitted inhibition curve with a large enough effect in the main read-out, with a control signal flat, not every such curve was filed as active; inconclusive means small, poorly fitted or top-dose-only effect, or effect the other way, or a change in a side signal; inactive means no such curve, though single readings can be large or run the other way
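Fluorescence anisotropy tracks displacement of a FITC-tagged PTAP peptide (50 nM) from the Tsg101 binding domain (10 uM), following a 20 min room-temperature incubation at pH 7.5.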
Menin-MLL TR inh – qHTS Assay for Inhibitors Targeting the Menin-MLL Interaction in MLL Related Leukemias: Competition With Texas Red Labeled MLL-derived Mutant Peptide; O00255; Menin + Texas Red MLL mutant peptide, fluorescence polarization; Potency, µM (highest dose often 61.6 µM), hits mostly inhibitors; actives 0.23% (n = 270,000); AID 1768, 2009; active means well fitted inhibition curve with a large enough effect in the polarisation, with a control signal flat, not every such curve was filed as active; inconclusive means small, poorly fitted or top-dose-only effect, or effect the other way, or a change in a side signal; inactive means no such curve, though single readings can be large or run the other way; the % refers to the polarisation
Target sequence (O00255 whole entry, looked up): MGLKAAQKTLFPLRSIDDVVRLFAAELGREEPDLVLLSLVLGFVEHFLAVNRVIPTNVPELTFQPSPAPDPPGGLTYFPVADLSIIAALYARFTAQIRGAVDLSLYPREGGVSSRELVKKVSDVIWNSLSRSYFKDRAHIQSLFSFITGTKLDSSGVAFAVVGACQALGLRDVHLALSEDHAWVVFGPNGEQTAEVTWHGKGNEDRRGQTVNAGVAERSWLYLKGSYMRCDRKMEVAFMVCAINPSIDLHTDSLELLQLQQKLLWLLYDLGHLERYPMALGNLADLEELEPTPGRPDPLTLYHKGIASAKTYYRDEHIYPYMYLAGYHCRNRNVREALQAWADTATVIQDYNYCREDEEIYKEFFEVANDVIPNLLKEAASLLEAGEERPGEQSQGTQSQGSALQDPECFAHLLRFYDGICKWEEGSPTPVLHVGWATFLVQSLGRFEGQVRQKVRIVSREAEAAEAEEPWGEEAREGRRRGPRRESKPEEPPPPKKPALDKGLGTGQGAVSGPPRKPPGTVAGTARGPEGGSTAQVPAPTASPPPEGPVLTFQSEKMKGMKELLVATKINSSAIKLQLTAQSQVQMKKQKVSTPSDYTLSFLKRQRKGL
A number is an active result; n = inactive; u = inconclusive; x = not tested or not shown; ! = not active in a repeat; [ ] = dose if it differs, or a comment.

SMILES	Menin-MLL FL inh	ERG-DNA inh	CXXC DNA block	RGS4 inhibitor	TSG101-PTAP inh	Menin-MLL TR inh
CCCCCCCCCCCCCCCC(=O)O[C@H](CC(=O)O)C[N+](C)(C)C	u	x	x	x	x	n
NCc1c(O)ccc2ccccc12	n	x	n	x	x	n
CCOC(=O)C1=C(CSc2nc(-c3ccccc3)ccc2C#N)OC(N)=C(C#N)C1c1ccc(OC)cc1 (stereo not given)	u	n	n	n	n	14.1µM
COc1ccc(/C=N/Nc2cc(C)nc3ccc(Br)cc23)cc1	n	n	n	n	n	15.8µM
Cc1cccc([C@@H]2[C@@H]3C(=O)N(Cc4ccccc4)C(=O)[C@@H]3[C@]3(Cc4ccc(Cl)cc4)C(=O)N(c4ccc(Br)cc4)C(=O)N23)c1	n	n	n	n	n	20µM
O=C1c2ccccc2C(=O)N1c1cccc(O)c1	x	x	x	n	x	x
CC(=O)Nc1ccc(-c2cc(-c3ccc(NC(C)=O)cc3)nc(-c3ccccc3)n2)cc1	n	x	n	n	n	6.3µM
COc1ccc(OCC(O)CN2C(=O)c3ccccc3C2=O)cc1 (stereo not given)	n	12.6µM	u	n	n	n
CC(=O)[C@H](CC(C)C)NC(=O)[C@@H](CC(C)C)NC(=O)[C@H](CC(C)C)NC(=O)OCc1ccccc1	n	x	x	8.4µM	x	n
CCCCCCOC(=O)C[N+](C)(C)CCOC1CC2CCC1(C)C2(C)C (stereo not given)	n	n	n	n	n	15.8µM
Cc1cccc(OCCc2c(C)[nH]c(=S)[nH]c2=O)c1	n	28.2µM	n	n	n	n
O=C(c1ccccc1F)N(Cc1cccnc1)Cc1cc2cc3c(cc2[nH]c1=O)OCCO3	n	n	n	n	n	n
Cc1ccc2c(c1)/C(=C/c1ccccc1)C(=O)N2	n	n	n	n	n	n
CCCCCCOc1ccc(C(=N)N(CCCC)CCCC)c2ccccc12	n	x	u	x	x	u
OC(COc1ccc(F)cc1)CN1CCN(CC(O)COc2ccc(F)cc2)CC1 (stereo not given)	n	n	n	n	n	n
COc1cc(O)c2c(c1)oc(=O)c1c3cc(O)c(O)cc3oc21	n	x	x	x	x	u
CCCCCCCOC(=O)C[N+](C)(C)CCOC1CC2CCC1(C)C2(C)C (stereo not given)	n	n	n	n	n	n
CC[C@H](C)[C@H](NC(=O)[C@H](CCC(=O)O)NC(=O)[C@@H](N)CO)C(=O)N[C@@H](CCC(N)=O)C(=O)N[C@@H](CC(C)C)C(=O)N[C@@H](CCSC)C(=O)N[C@@H](Cc1cnc[nH]1)C(=O)N[C@@H](CC(N)=O)C(=O)N[C@@H](CC(C)C)C(=O)NCC(=O)N[C@@H](CCCCN)C(=O)N[C@@H](Cc1cnc[nH]1)C(=O)N[C@@H](CC(C)C)C(=O)N[C@@H](C)C(=O)N[C@@H](CO)C(=O)N[C@H](C(=O)N[C@@H](CCC(=O)O)C(=O)N[C@@H](CCCNC(=N)N)C(=O)N[C@@H](CCSC)C(=O)N[C@@H](CCC(N)=O)C(=O)N[C@@H](Cc1c[nH]c2ccccc12)C(=O)N[C@@H](CC(C)C)C(=O)N[C@@H](CCCNC(=N)N)C(=O)N[C@@H](CCCCN)C(=O)N[C@@H](CCCCN)C(=O)N[C@@H](CC(C)C)C(=O)N[C@@H](CCC(N)=O)C(=O)N[C@@H](CC(=O)O)C(=O)N[C@H](C(=O)N[C@@H](Cc1cnc[nH]1)C(=O)N[C@@H](CC(N)=O)C(=O)N[C@@H](Cc1ccccc1)C(=O)O)C(C)C)C(C)C	n	x	x	x	x	n
Cc1cccc2cc(CN(Cc3ccccc3)Cc3nnnn3Cc3ccccc3)c(=O)[nH]c12	x	x	x	n	x	x
OC[C@@H]1O[C@@H](O)[C@H](O)[C@H](O)[C@@H]1O	n	x	x	x	x	n
CC1(C(=O)O)CCC2(C)CCC3(C)C(=CC(=O)C4C5(C)CCC(O)C(C)(C)C5CCC43C)C2C1 (stereo not given)	n	x	n	x	x	n
O=C(NCCO)Nc1ccc2nc(-c3ccco3)c(-c3ccco3)nc2c1	u	x	35µM	x	x	u
CCCCCCCCCCCCCCCC(=O)OC(CC(=O)O)C[N+](C)(C)C (stereo not given)	n	n	n	18.9µM!	n	u
O=c1[nH]n(-c2ccccc2)c(=O)c(Cl)c1Cl	n	n	n	n	n	12.6µM
CCCCCCCCCC(=O)OCC(CO)OC(=O)CCCCCCCCC (stereo not given)	n	x	x	26.7µM	x	n
SMILES	Menin-MLL FL inh	ERG-DNA inh	CXXC DNA block	RGS4 inhibitor	TSG101-PTAP inh	Menin-MLL TR inh
CCOC(=O)C1=C(CSc2nc(CC)c(C)cc2C#N)OC(N)=C(C#N)C1c1ccccc1 (stereo not given)	n	n	n	n	n	n
Cc1ccc(-c2nc3ccccc3s2)cc1NC(=S)NC(=O)/C=C/c1ccco1	n	n	n	u	n	u
COc1ccccc1NC(=O)Cn1nnc(-c2ccccc2NS(=O)(=O)c2ccccc2)n1	n	n	n	n	n	u
NC(=O)c1ccc(NC(=O)COC(=O)c2c3c(nc4ccccc24)/C(=C\c2cccs2)CCC3)cc1	n	n	n	n	n	u
CCn1c2ccccc2c2cc(/C=N/NC(=O)c3ccccc3)ccc21	n	n	n	n	n	25.1µM
CN(CC(=O)Nc1ccc(Cl)c(C(F)(F)F)c1)C(=O)Cn1cc([N+](=O)[O-])ccc1=O	x	25.1µM	x	n	n	x
CN(C)C(=O)/N=N/C(=O)N(C)C	n	x	n	3µM	x	n
FC(F)Sc1ccc(NC(=S)NCc2ccccc2)cc1	n	n	n	n	n	u
NS(=O)(=O)c1cccc(NS(=O)(=O)c2ccc(/C=C/C(=O)OCC(=O)c3ccc(Br)cc3)cc2)c1	n	n	n	n	n	28.2µM
CO/N=C(\C)CCN1CCCCc2nc(C)c(C)cc21	n[11.7 µM]	x	x	x	x	n[11.7 µM]
CC1=CC(C#N)(C#N)C(C#N)(C#N)C(c2ccccc2)N1 (stereo not given)	u	x	39.8µM	x	x	n
COc1ccc(N2CCN(C(=O)c3cc(=O)c4cc(C)cc(C)c4o3)CC2)cc1	n	n	n	n	n	11µM
COC(=O)NC(c1ccccc1)C(C(=O)OC)C(=O)OC (stereo not given)	n[11.7 µM]	x	x	x	x	n[11.7 µM]
Cc1ccc(-c2nc(Nc3cccc(O)c3)c3ccccc3n2)cc1	n	n	n	n	n	u
CC(=O)N[C@@H](CC(=O)O)C(=O)O	n	28µM	x	n	u	n
CCOC(=O)NNc1ccc2nonc2c1[N+](=O)[O-]	n	n	39.8µM	u	n	x
COc1cc(C(=O)N(Cc2cccnc2)Cc2cc3cc4c(cc3[nH]c2=O)OCCO4)cc(OC)c1OC	n	n	n	n	n	17.8µM
CC(=O)N[C@@H](CCC(=O)O)C(=O)O	n	x	u	x	x	n
CC1CCN2c3ccccc3CC3(C(=O)OC(C)(C)OC3=O)C2C1 (stereo not given)	x	x	x	n	x	x
CCn1cc([N+](=O)[O-])c(C(=O)N2N=C(c3ccc4ccccc4c3)CC2c2cc(Br)ccc2O)n1 (stereo not given)	n	n	n	n	n	11.2µM
CC(=O)NN1C(=O)/C(=C2/Sc3ccc(Cl)cc3N2C)SC1=S	n	n	n	n	n	35.5µM
CN(C)CC(O)Cn1c2ccc(Br)cc2c2cc(Br)ccc21 (stereo not given)	x	x	x	0.67µM	x	x
Cc1cnc2c3c(cc(Cl)c2c1)-c1ccccc1S(=O)(=O)N3	x	x	x	n	x	x
O=C(COC(=O)C12CC3CC(CC(Br)(C3)C1)C2)NCc1ccco1	x	x	x	n	x	x
O=S(=O)(Nc1ccc(-c2nc3cccnc3s2)cc1)c1cccs1	n	n	n	n	n	22.4µM
